The target of experiment [1] is Thyrotropin receptor (Homo sapiens) (UniProt P16473). The experiment is described as follows: qHTS assay to identify small molecule agonists of the thyroid stimulating hormone receptor (TSHR) signaling pathway (AID 1224843; calls by dose curve; further: nearly all actives have a fitted effect of over 45% in size). The method, boiled down:
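Agonist-mode screen: TSHR HEK293 cells received test chemicals for half an hour at room temperature, then HTRF cAMP detection reagents for one hour prior to fluorescence measurement. Each chemical ran as a 15-concentration series, triplicated.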
Background: In qHTS, concentration-response curves come from the screen itself.

Experiment [2] is described as follows: qHTS assay to identify small molecule agonists of the hypoxia (HIF-1) signaling pathway - cell viability counter screen (AID 1224844; calls by dose curve; further: nearly all actives have a fitted effect of over 50% in size; further: potency means the concentration at half of the fitted maximal effect). The method, boiled down: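 Viability counter screen: HRE-bla ME-180 cells plated 5 hrs before compound addition, treated 17 hrs at 37C and 5% CO2, then CellTiter-Glo added after the FRET reporter read; luminescence after 30 min.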

Experiment [3] in a line: qHTS assay to identify small molecule agonists of H2AX (AID 1224845; active means well fitted activation curve with a large enough effect in the signal ratio in the repeat runs, not every such curve was filed as active; the % refers to the signal ratio; further: potency means the concentration at half of the fitted maximal effect). The method, boiled down: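 Wild-type CHO-K1 cells, plated overnight, exposed 3hr at 37C to 15 concentrations (0.76% DMSO final). Lysed, then HTRF anti-pH2AX (S139) cryptate and anti-H2AX-d2 antibodies, 24 hr room temperature; 665/620 nm emission read.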
Experiment [4] is described as follows: qHTS assay to identify small molecule agonists of the hypoxia (HIF-1) signaling pathway (AID 1224846; active means well fitted activation curve with a large enough effect in the signal ratio in the repeat runs, not every such curve was filed as active; the % refers to the signal ratio). The method, boiled down: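 Agonist mode reporter screen. ME-180 cells stably expressing bla under HRE control received test compounds in DMSO for 17 hrs (37C, 5% CO2), and beta-lactamase activity was then detected with the CCF4-AM FRET substrate.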
A short description of experiment [5]: qHTS assay to identify small molecule agonists of H2AX - cell viability counter screen (AID 1224847; calls by dose curve; further: top concentration of the series differs between compounds; nearly all actives have a fitted effect of over 30% in size). The method, boiled down:
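Compounds tested at 15 concentrations were incubated 3 hr at 37C with wild-type CHO-K1 cells; cellular ATP-based luminescence (CellTiter-Glo) indicated viability.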

The nature of experiment [6]: qHTS RealTime-Glo MT Cell Viability Assay in HepG2 cells - 24 hour (AID 1224867). Further: nearly all actives have a fitted effect of over 50% in size. In outline: (§1)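 HepG2 cells (600/well) were dispensed with RealTime-Glo reagents, incubated 5 h at 37 °C, then treated with compounds in DMSO for up to 40 h. Nonlytic NanoLuc luminescence reflecting viable cells was read at each stated time point.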
A short description of experiment [7]: A CellTox Green Cytotoxicity Assay to monitor cytotoxicity in HEK293 cells - 0 hour (AID 1224869). Further: nearly all actives have a fitted effect of over 50% in size. The method, boiled down:
(§2)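 Dead-cell fluorescence measured kinetically: asymmetric cyanine dye, HEK293, 600 cells/well, 5 h settle, 23 nL cpd/DMSO, 37 C, reads 0–40 h every 8 h.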

Experiment [8] can be described thus: qHTS RealTime-Glo MT Cell Viability Assay in HepG2 cells - 40 hour (AID 1224870). Further: nearly all actives have a fitted effect of over 50% in size. In outline: (§3)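 HepG2 cells (600/well) mixed with RealTime-Glo MT reagent, settled 5 h at 37 C/5% CO2 before compound addition. Nonlytic NanoLuc luminescence from viable-cell prosubstrate reduction read repeatedly during 40 h treatment at 37 C.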
A short description of experiment [9]: A CellTox Green Cytotoxicity Assay to monitor cytotoxicity in HEK293 cells - 40 hour (AID 1224871). Further: nearly all actives have a fitted effect of over 45% in size. Further: potency means the concentration at half of the fitted maximal effect. In outline:
as §2

Experiment [10] in a line: qHTS RealTime-Glo MT Cell Viability Assay in HEK293 cells - 16 hour (AID 1224872). In outline:
(§4)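 HEK293 cells seeded with NanoLuc/prosubstrate reagent, rested 5 h at 37 C, then dosed and kept at 37 C up to 40 h. Nonlytic real-time luminescence from viable cells read at 0, 8, 16, 24, 32 and 40 h.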

Experiment [11] is described as follows: qHTS RealTime-Glo MT Cell Viability Assay in HepG2 cells - 8 hour (AID 1224873). Further: nearly all actives have a fitted effect of over 55% in size. In outline: as §3
Experiment [12] can be described thus: A CellTox Green Cytotoxicity Assay to monitor cytotoxicity in HEK293 cells - 24 hour (AID 1224875). Further: nearly all actives have a fitted effect of over 45% in size. Further: potency means the concentration at half of the fitted maximal effect. In outline: as §2
Experiment [13] is described as follows: A CellTox Green Cytotoxicity Assay to monitor cytotoxicity in HepG2 cells - 16 hour (AID 1224876). Further: nearly all actives have a fitted effect of over 45% in size. Further: potency means the concentration at half of the fitted maximal effect. The method, boiled down:
(§5)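 First, HepG2 cells (600/well) mixed with reagent were plated; second, after 5 h at 37 C they received compounds via pintool; third, fluorescence was measured at 0 h through 40 h at 8 h intervals.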

Experiment [14] is described as follows: qHTS RealTime-Glo MT Cell Viability Assay in HepG2 cells - 32 hour (AID 1224877). Further: nearly all actives have a fitted effect of over 55% in size. In outline:
as §1

Experiment [15] is described as follows: A CellTox Green Cytotoxicity Assay to monitor cytotoxicity in HepG2 cells - 24 hour (AID 1224878). Further: nearly all actives have a fitted effect of over 45% in size. Further: potency means the concentration at half of the fitted maximal effect. The method, boiled down: as §5
Experiment [16] in a line: A CellTox Green Cytotoxicity Assay to monitor cytotoxicity in HepG2 cells - 40 hour (AID 1224879). Further: nearly all actives have a fitted effect of over 40% in size. Further: potency means the concentration at half of the fitted maximal effect. In outline:
as §5

The nature of experiment [17]: qHTS assay to identify small molecule antagonists of the estrogen related receptor (ERR) signaling pathway from Tox21 library (AID 1224848). Further: nearly all actives have a fitted effect of over 50% in size. In outline:
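Quantitative high-throughput format: ERR reporter cells (2,000/well) pre-incubated 6 h, treated 18 h at 37 C with compounds in DMSO alongside positive and negative controls, then read by ONE-Glo luminescence.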

The nature of experiment [18]: qHTS assay to identify small molecule agonists of the estrogen related receptor (ERR) signaling pathway from Tox21 library (AID 1224849; calls by dose curve; further: nearly all actives have a fitted effect of over 15% in size). The conditions noted are these: ERR reporter cell line, ONE-Glo luciferase, 18 h; at 92.4 µM (top of the series) unless noted. In outline:
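Quantitative HTS in agonist format: NTP ERR cell line, compounds transferred in DMSO after 6 h plating, 18 h incubation at 37 C, ONE-Glo luminescence endpoint.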

Experiment [19] can be described thus: qHTS RealTime-Glo MT Cell Viability Assay in HEK293 cells - 32 hour (AID 1224868). The method, boiled down: as §4
A short description of experiment [20]: qHTS RealTime-Glo MT Cell Viability Assay in HEK293 cells - 40 hour (AID 1224874). Further: nearly all actives have a fitted effect of over 50% in size. The conditions noted are these: RealTime-Glo luminescence; max response: active compounds read low. In outline:
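600 HEK293 cells per well, dispensed already mixed with RealTime-Glo MT reagents. Compound dosing came 5 h later. The same wells were read for luminescence at 0, 8, 16, 24, 32 and 40 h of exposure at 37 C.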

Unmarked numbers belong to inactive results. Inconclusive results are not listed. Active and inactive are the calls of the source. Unless noted, the call rests on the fitted dose curve; in most records, active means well fitted curve in the direction sought with a large enough effect in the repeat runs; inconclusive means weak or mixed curves; inactive means no such curve, though single readings can be large; an effect the other way counts as inactive or inconclusive.
On the % scale 0 is the no-effect control and ±100 the full control effect.

Chain of Thyrotropin receptor (Homo sapiens) (P16473 whole entry, looked up): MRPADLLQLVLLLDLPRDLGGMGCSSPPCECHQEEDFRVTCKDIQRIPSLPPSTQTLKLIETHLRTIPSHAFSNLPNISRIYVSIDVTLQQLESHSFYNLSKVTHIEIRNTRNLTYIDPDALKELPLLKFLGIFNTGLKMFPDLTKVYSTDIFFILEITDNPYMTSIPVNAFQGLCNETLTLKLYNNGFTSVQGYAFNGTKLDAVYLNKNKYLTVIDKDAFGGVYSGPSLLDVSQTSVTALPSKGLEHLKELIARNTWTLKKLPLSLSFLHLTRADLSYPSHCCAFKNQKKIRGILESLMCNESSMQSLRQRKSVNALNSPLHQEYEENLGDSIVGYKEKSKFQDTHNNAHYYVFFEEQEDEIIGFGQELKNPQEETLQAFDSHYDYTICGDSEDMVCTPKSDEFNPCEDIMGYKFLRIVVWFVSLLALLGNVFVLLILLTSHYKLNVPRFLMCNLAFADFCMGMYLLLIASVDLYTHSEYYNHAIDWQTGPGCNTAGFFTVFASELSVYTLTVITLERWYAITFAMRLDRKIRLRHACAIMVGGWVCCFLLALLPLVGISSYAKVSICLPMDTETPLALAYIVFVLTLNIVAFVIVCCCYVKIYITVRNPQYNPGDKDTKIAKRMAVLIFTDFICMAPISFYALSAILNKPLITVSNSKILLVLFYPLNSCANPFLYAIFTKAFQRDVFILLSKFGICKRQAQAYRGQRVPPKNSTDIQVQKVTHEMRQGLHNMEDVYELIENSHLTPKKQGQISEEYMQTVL

`CCCS(=O)c1ccc2nc(NC(=O)OC)[nH]c2c1` (stereo unspecified): the Potency entry in [1], in experiment [2], in experiment [3], in [5], in [6] and in experiment [7] was “inactive” throughout. For the same molecule, the Potency entry in [8], in experiment [9], in [10], in experiment [12], in experiment [13] and in experiment [14] was “inactive” throughout. In addition, the Potency entry in experiment [15] is “inactive”. Moreover, the result in experiment [4] and in experiment [11] was inactive. In addition, the Potency in experiment [16] is 12 µM (active).

Regarding `O=c1[nH]cnc2c1ncn2[C@@H]1O[C@H](CO)[C@@H](O)[C@H]1O`, the Potency entry in experiment [1], in experiment [2], in experiment [3], in experiment [17], in experiment [6] and in experiment [19] was “inactive” throughout. Moreover, the Potency result in experiment [7], in experiment [8], in experiment [9], in [10], in [12] and in experiment [13] was “inactive” in each case. Moreover, the Potency result in experiment [14], in experiment [15] and in [16] was “inactive” each time. The result in [4] and in experiment [11] was inactive. Besides, the activity change, positive = activation in experiment [18] is 2.74% [at 42.5 µM]. Besides, the max response in [20] was 1.22%.

Consider `Nc1ccc2ccccc2c1S(=O)(=O)O`, for which the Potency result in [1], in experiment [2], in experiment [3], in experiment [6], in experiment [19] and in experiment [7] was “inactive” each time. In addition, the Potency entry in experiment [8], in experiment [9], in experiment [10], in experiment [12], in experiment [13] and in experiment [14] was “inactive” in each case. For the same molecule, the Potency entry in [15] and in [16] was “inactive” in each case. The outcome in experiment [4] and in experiment [11] was inactive. Moreover, the max response in experiment [20] is -4.03%.

As for `CCCCCCCCCCCCOCCOS(=O)(=O)O`, the Potency entry in experiment [1], in experiment [3], in experiment [5], in experiment [6], in experiment [7] and in experiment [8] was “inactive” in each case. Further, the Potency entry in experiment [10] and in [14] was “inactive” throughout. Further, the Potency in [2] was 43.6 µM (active); in experiment [9], 24.5 µM (active); in experiment [12] it was 24.5 µM (active); in experiment [13], 49 µM (active); in [15], 49 µM (active); in [16] it was 54.9 µM (active). Besides, in [18], the activity change, positive = activation was -29.3%. In experiment [11], the outcome was inactive.

As for `O=c1[nH]c(=O)n([C@H]2C[C@H](O)[C@@H](CO)O2)cc1C(F)(F)F`, the Potency result in [1], in experiment [2], in experiment [5], in experiment [6], in experiment [19] and in experiment [7] was “inactive” in each case. For the same molecule, the Potency entry in experiment [8], in experiment [9], in experiment [10], in experiment [12], in experiment [13] and in experiment [14] was “inactive” throughout. The Potency result in experiment [15] is “inactive”. The Potency in experiment [3] is 0.196 µM (active); in [16] it was 19 µM (active). The activity change, positive = activation in experiment [18] was -26.8% [at 42.5 µM]. The max response in experiment [20] is -15%.

With `CC(=O)N(CC(O)CN(C(C)=O)c1c(I)c(C(=O)NCC(O)CO)c(I)c(C(=O)NCC(O)CO)c1I)c1c(I)c(C(=O)NCC(O)CO)c(I)c(C(=O)NCC(O)CO)c1I` (stereo unspecified), the Potency result in experiment [1], in experiment [2], in experiment [3], in experiment [5], in experiment [6] and in [19] was “inactive” throughout. Further, the Potency entry in experiment [7], in experiment [8], in experiment [9], in experiment [10], in [12] and in experiment [13] was “inactive” in each case. Moreover, the Potency entry in [14], in experiment [15] and in experiment [16] was “inactive” in each case. In addition, in experiment [11], the result was inactive. In experiment [20], the max response is 0.602%.

As to `NC(Cc1ccc(F)cc1)C(=O)O` (stereo unspecified), the activation in experiment [1] is 1.31% [at 8.39 µM]. Besides, the activity change, negative = cytotoxicity is 1.08% [at 6.97 µM] in experiment [2], 0.454% [at 14 µM] in [5], -1.43% [at 6.97 µM] in [6] and 1.36% [at 6.97 µM] in experiment [10]. Also, the activation (H2AX phosphorylation) in experiment [3] was -2.92% [at 14 µM]. The activity, negative = inhibition in experiment [17] was 1.15% [at 8.39 µM]. Also, the activity change, positive = activation in [18] is 0.59% [at 8.39 µM]. The activity change, negative = cytotoxic in experiment [19] was -0.0847% [at 6.97 µM]; in experiment [8] it was -10.7% [at 6.97 µM]; in experiment [14] it was -6.06% [at 6.97 µM]. Also, the cytotoxicity was 7.03% [at 6.97 µM] in experiment [7] and 7.85% [at 6.97 µM] in experiment [15]. Also, the cytotoxicity increase in experiment [9] was 10% [at 6.97 µM]; in [13] it was 8.03% [at 6.97 µM]; in experiment [16], 7.77% [at 6.97 µM]. In addition, the viability change, negative = cytotoxic in [11] was 1.3% [at 6.97 µM]. The max response in experiment [20] is 2.65%. The activity change in experiment [12] was 11.7% [at 6.97 µM, active compounds read high].

These data come from PubChem BioAssay (Tox21).
